Experimental data from PubChem BioAssay (NCI).
Compounds without any hit were thinned out: in the full panel of roughly 79,000, 15% have a hit. Activity calls are given as the source filed them. No stated cut-off is given here; in the data, active means growth inhibition above about 70%; inactive means the rest.

Columns and labels:
[1] = NCI Yeast Anticancer Drug Screen. Data for the rad52 strain (AID 147);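 further: 0% = growth of vehicle-treated control cultures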; conditions: S. cerevisiae rad52 mutant growth inhibition, active compounds read high
Summary of the method: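 Inhibition of yeast growth, referenced to vehicle controls, was the measured output for a strain with defective DNA damage repair.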

[2] = NCI Yeast Anticancer Drug Screen. Data for the wt1 strain (AID 149);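 further: 0% = growth of vehicle-treated wt1 cultures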; conditions: S. cerevisiae wt1 strain (SPY 50644) growth inhibition, active compounds read high
Summary of the method: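 wt1 yeast, compound-treated; % growth inhibition vs vehicle control.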

[3] = NCI Yeast Anticancer Drug Screen. Data for the mgt1 strain (AID 153); conditions: S. cerevisiae mgt1 mutant growth inhibition, active compounds read high
Summary of the method: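 In the mgt1 strain, test compounds were added and growth inhibition was determined relative to vehicle-treated controls.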

[4] = NCI Yeast Anticancer Drug Screen. Data for the rad50 strain (AID 155);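 further: 0% = growth of vehicle-only cultures of the same strain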; conditions: S. cerevisiae rad50 strain growth inhibition, active compounds read high
Summary of the method: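 Genetically altered yeast (DNA repair pathway); compound treatment; growth inhibition vs vehicle ctrl.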

[5] = NCI Yeast Anticancer Drug Screen. Data for the mec2-1 strain (AID 157); conditions: S. cerevisiae mec2-1 strain, active compounds read high
Summary of the method: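 Each compound was tested on mec2-1 yeast, a strain altered in DNA damage repair or cell cycle control. Growth inhibition is reported relative to vehicle.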

[6] = NCI Yeast Anticancer Drug Screen. Data for the rad14 strain (AID 159);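 further: 0% = growth of vehicle-treated control cultures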; conditions: S. cerevisiae rad14 strain growth inhibition, active compounds read high
Summary of the method: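 Test compounds were applied to a repair-deficient yeast strain. Its growth was then compared with that of cultures given vehicle alone, and inhibition was expressed relative to those controls.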

[7] = NCI Yeast Anticancer Drug Screen. Data for the sgs1 mgt1 strain (AID 161);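 further: 0% = growth of cultures given vehicle only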; conditions: S. cerevisiae sgs1 mgt1 strain, active compounds read high
Summary of the method: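 Inhibition of yeast growth, normalised to vehicle-treated controls, is reported for a strain bearing genetic alterations in DNA damage repair.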

[8] = NCI Yeast Anticancer Drug Screen. Data for the CLN2oe strain (AID 163);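 further: 0% = growth of vehicle-only control cultures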; conditions: S. cerevisiae CLN2oe strain, active compounds read high
Summary of the method: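 First, the altered yeast strain was treated with each compound; second, its growth was measured; finally, inhibition was derived by comparison with vehicle controls.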

[9] = NCI Yeast Anticancer Drug Screen. Data for the cln2 rad14 strain (AID 165);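 further: 0% = growth equal to vehicle treated cultures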; conditions: S. cerevisiae cln2 rad14 strain, active compounds read high
Summary of the method: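 Test compounds were added to cln2 rad14 yeast cultures; inhibition of growth was then determined by comparison with vehicle treatment.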

[10] = NCI Yeast Anticancer Drug Screen. Data for the bub3 strain (AID 167); conditions: S. cerevisiae bub3 mutant strain, active compounds read high
Summary of the method: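 Yeast carrying a defined mutation is treated with each compound, and growth is compared with that of vehicle-exposed cells to give inhibition.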

[11] = NCI Yeast Anticancer Drug Screen. Data for the wt2 strain (AID 169);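 further: 0% = growth of vehicle-treated yeast cultures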; conditions: S. cerevisiae wt2 strain growth inhibition, active compounds read high
Summary of the method: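 The panel's yeast strains carry defined changes in DNA repair or cell cycle genes. Each strain is grown with compound, and growth loss is scored relative to vehicle.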

[12] = NCI Yeast Anticancer Drug Screen. Data for the mlh1 strain (AID 171);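 further: 0% = growth of vehicle-treated control cultures of the same strain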; conditions: S. cerevisiae mlh1 strain growth inhibition, active compounds read high
Summary of the method: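 Inhibition values reflect reduced yeast growth in the presence of compound, referenced to vehicle controls, using a strain chosen for its alteration in DNA repair or cell cycle control.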

[13] = NCI Yeast Anticancer Drug Screen. Data for the sgs1 strain (AID 173);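 further: 0% = growth of vehicle-only control cultures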; conditions: S. cerevisiae sgs1 mutant, active compounds read high
Summary of the method: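 Vehicle-treated cultures served as reference for growth inhibition of a yeast strain altered in DNA damage repair or cell cycle control after compound exposure.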

[14] = NCI Yeast Anticancer Drug Screen. Data for the mlh1 rad18 strain (AID 175); conditions: S. cerevisiae mlh1 rad18 strain growth inhibition, active compounds read high
Summary of the method: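 Inhibition values reflect reduced growth of mutant yeast versus vehicle-treated controls following compound exposure; the mutations affect DNA damage repair.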

[15] = NCI Yeast Anticancer Drug Screen. Data for the rad18 strain (AID 177); conditions: S. cerevisiae rad18 mutant growth inhibition, active compounds read high
Summary of the method: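 Steps: expose repair-mutant yeast to compound; measure growth; express as inhibition relative to vehicle control.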

[16] = NCI Yeast Anticancer Drug Screen. Data for the rad50EPP+ strain (AID 151);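 further: 0% = growth of vehicle-treated control cultures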; conditions: S. cerevisiae rad50 mutant strain, active compounds read high
Summary of the method: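 Genetically defined yeast (rad50EPP+, DNA damage repair alteration) is grown with compound, and inhibition of growth is expressed relative to vehicle-treated controls.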

[17] = at 5.0 µM (retest, dose inferred, filed as 0.5)
[18] = at 50.0 µM (retest, dose inferred, filed as 5.0)

Measured: growth inhibition

COc1ccc2nc3c([N+](=O)[O-])ccc(NCCN(C)C)c3c(NCCN(C)C)c2c1
inactive: [1]; at 1.2 µM 15% | [1]; at 3.7 µM 10% | [1]; at 11.0 µM 26% | [1]; at 33.0 µM 28% | [1]; at 100.0 µM 23% | [2]; at 1.2 µM -3% | [2]; at 3.7 µM -3% | [2]; at 11.0 µM -3% | [2]; at 33.0 µM -2% | [2]; at 100.0 µM 0% | [3]; at 1.2 µM 0% | [3]; at 3.7 µM 2% | [3]; at 11.0 µM 1% | [3]; at 33.0 µM 1% | [3]; at 100.0 µM 2% | [4]; at 1.2 µM -1% | [4]; at 3.7 µM 0% | [4]; [17] 16% | [4]; at 11.0 µM 0% | [4]; at 33.0 µM 2% | [4]; [18] 33% | [4]; at 50.0 µM 26.9% | [4]; at 100.0 µM 12% | [5]; at 1.2 µM -1% | [5]; at 3.7 µM -4% | [5]; [17] 15% | [5]; at 11.0 µM -5% | [5]; at 33.0 µM 0% | [5]; [18] 17% | [5]; at 50.0 µM 35% | [5]; at 100.0 µM 3% | [6]; at 1.2 µM -2% | [6]; at 3.7 µM -3% | [6]; at 11.0 µM -3% | [6]; at 33.0 µM -4% | [6]; at 100.0 µM 1% | [7]; [17] -2% | [7]; [18] 14% | [7]; at 50.0 µM 3.95% | [8]; at 1.2 µM -5% | [8]; at 3.7 µM -1% | [8]; at 11.0 µM 1% | [8]; at 33.0 µM -5% | [8]; at 100.0 µM -5% | [9]; [17] 29% | [9]; [18] 61% | [9]; at 50.0 µM 62.4% | [10]; at 1.2 µM -3% | [10]; at 3.7 µM -7% | [10]; [17] 14% | [10]; at 11.0 µM 1% | [10]; at 33.0 µM -3% | [10]; [18] -1% | [10]; at 50.0 µM 20.4% | [10]; at 100.0 µM -3% | [11]; at 1.2 µM -3% | [11]; at 3.7 µM 0% | [11]; at 11.0 µM -1% | [11]; at 33.0 µM -1% | [11]; at 100.0 µM -2% | [12]; at 1.2 µM -1% | [12]; at 3.7 µM -2% | [12]; at 11.0 µM -1% | [12]; at 33.0 µM -1% | [12]; at 100.0 µM 1% | [13]; at 1.2 µM 3% | [13]; at 3.7 µM 6% | [13]; at 11.0 µM 2% | [13]; at 33.0 µM 2% | [13]; at 100.0 µM 2% | [14]; [17] -7% | [14]; [18] 24% | [14]; at 50.0 µM -21.4% | [15]; at 1.2 µM 6% | [15]; at 3.7 µM 6% | [15]; at 11.0 µM 7% | [15]; at 33.0 µM 1% | [15]; at 100.0 µM -6%

O=C(OCC=C1CCCC1)c1cc([N+](=O)[O-])cc([N+](=O)[O-])c1
active: [1]; at 33.0 µM 85% | [1]; at 100.0 µM 96% | [2]; at 33.0 µM 86% | [2]; at 100.0 µM 98% | [16]; at 33.0 µM 87% | [16]; at 100.0 µM 92% | [4]; at 33.0 µM 86% | [4]; at 100.0 µM 96% | [5]; at 33.0 µM 89% | [5]; at 100.0 µM 98% | [6]; at 33.0 µM 71% | [6]; at 100.0 µM 97% | [7]; [18] 81% | [8]; at 100.0 µM 96% | [10]; [18] 70% | [10]; at 100.0 µM 96% | [11]; at 33.0 µM 97% | [11]; at 100.0 µM 98% | [12]; at 33.0 µM 94% | [12]; at 100.0 µM 98% | [14]; [18] 94% | [15]; at 33.0 µM 95% | [15]; at 100.0 µM 98%
inactive: [1]; at 1.2 µM -1% | [1]; at 3.7 µM 2% | [1]; at 11.0 µM 21% | [2]; at 1.2 µM -6% | [2]; at 3.7 µM -1% | [2]; at 11.0 µM 10% | [16]; at 1.2 µM 3% | [16]; at 3.7 µM 16% | [16]; at 11.0 µM 53% | [4]; at 1.2 µM 0% | [4]; at 3.7 µM 4% | [4]; [17] 11% | [4]; at 11.0 µM 18% | [4]; [18] 57% | [4]; at 50.0 µM 4.3% | [5]; at 1.2 µM -3% | [5]; at 3.7 µM -2% | [5]; [17] 3% | [5]; at 11.0 µM 13% | [5]; [18] 48% | [5]; at 50.0 µM -14.6% | [6]; at 1.2 µM -2% | [6]; at 3.7 µM 1% | [6]; at 11.0 µM 12% | [7]; [17] -2% | [7]; at 50.0 µM 2.55% | [8]; at 1.2 µM -6% | [8]; at 3.7 µM 1% | [8]; at 11.0 µM 9% | [8]; at 33.0 µM 60% | [9]; [17] -24% | [9]; [18] 4% | [9]; at 50.0 µM -6.45% | [10]; at 1.2 µM -6% | [10]; at 3.7 µM -6% | [10]; [17] -21% | [10]; at 11.0 µM -1% | [10]; at 33.0 µM 61% | [10]; at 50.0 µM 5.55% | [11]; at 1.2 µM -3% | [11]; at 3.7 µM -3% | [11]; at 11.0 µM 16% | [12]; at 1.2 µM -2% | [12]; at 3.7 µM 4% | [12]; at 11.0 µM 22% | [14]; [17] 7% | [14]; at 50.0 µM 23.6% | [15]; at 1.2 µM -2% | [15]; at 3.7 µM 2% | [15]; at 11.0 µM 21%
